Compound activity from PubChem.
KCNH2 WT inh – qHTS for Inhibitors of KCHN2 3.1: Wildtype qHTS; Voltage-gated inwardly rectifying potassium channel KCNH2 (Homo sapiens), Q12809; U2OS, BacMam KCNH2, thallium flux FluxOr; stronger effect = lower value; activity change, % at 1.84 µM; 0.37% of 340,000 active;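 active means maximum activity change below -70%; inconclusive means maximum activity change between -70% and -50%; inactive means maximum activity change above -50%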; further: on the % scale 0 is the no-effect control and ±100 the full control effect
Target sequence (Q12809 whole entry, looked up): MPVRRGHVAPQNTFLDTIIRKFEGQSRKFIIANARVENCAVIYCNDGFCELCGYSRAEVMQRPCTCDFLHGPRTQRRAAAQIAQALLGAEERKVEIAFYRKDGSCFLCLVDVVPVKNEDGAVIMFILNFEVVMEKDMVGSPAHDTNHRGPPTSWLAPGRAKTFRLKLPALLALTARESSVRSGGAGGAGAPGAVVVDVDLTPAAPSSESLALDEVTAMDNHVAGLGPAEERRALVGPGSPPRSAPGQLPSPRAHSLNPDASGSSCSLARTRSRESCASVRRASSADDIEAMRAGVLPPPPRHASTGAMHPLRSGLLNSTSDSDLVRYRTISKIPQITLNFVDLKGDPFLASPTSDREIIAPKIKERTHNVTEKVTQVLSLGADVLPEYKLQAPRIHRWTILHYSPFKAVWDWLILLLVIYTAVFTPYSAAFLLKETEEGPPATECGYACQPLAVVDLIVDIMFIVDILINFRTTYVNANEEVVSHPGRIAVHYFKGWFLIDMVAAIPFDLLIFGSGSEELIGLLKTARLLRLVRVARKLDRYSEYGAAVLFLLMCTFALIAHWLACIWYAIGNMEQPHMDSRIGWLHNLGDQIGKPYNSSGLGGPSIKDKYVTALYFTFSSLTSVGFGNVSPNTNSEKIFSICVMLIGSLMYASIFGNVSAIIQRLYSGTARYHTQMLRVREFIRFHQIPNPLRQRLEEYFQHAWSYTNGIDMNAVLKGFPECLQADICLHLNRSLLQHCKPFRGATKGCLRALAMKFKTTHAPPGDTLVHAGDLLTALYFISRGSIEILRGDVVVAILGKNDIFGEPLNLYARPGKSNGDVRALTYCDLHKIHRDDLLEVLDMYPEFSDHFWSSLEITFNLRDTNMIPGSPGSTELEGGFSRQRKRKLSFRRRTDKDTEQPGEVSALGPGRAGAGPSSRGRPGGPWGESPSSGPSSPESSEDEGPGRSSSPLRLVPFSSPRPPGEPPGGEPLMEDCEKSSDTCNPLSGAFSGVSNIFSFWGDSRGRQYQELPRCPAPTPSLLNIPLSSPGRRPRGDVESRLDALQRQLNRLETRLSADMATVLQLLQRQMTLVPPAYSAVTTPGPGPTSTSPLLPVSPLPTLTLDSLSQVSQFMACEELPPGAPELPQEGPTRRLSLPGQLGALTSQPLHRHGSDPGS
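U2OS cells transduced with wild-type KCNH2 virus are loaded with FluxOr dye for 45 min, and thallium flux is measured in kinetic reads before and after stimulation buffer. Rate constants are normalized to DMSO controls.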
KCNH2 3.1 inh – qHTS for Inhibitors of KCHN2 3.1: Mutant qHTS | 0.95% of 340,000 active | U2OS KCNH2 3.1, thallium flux FluxOr; stronger effect = lower value | Potassium voltage-gated channel subfamily H member 2, brain isoform KCNH2 3.1 (human) | activity change, % (tested at about 1.8 µM);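 active means maximum activity change below -70%; inconclusive means maximum activity change from -70% to -50%; inactive means maximum activity change above -50%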;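 further: thallium influx rate constant from kinetic fluorescence after stimulation buffer; on the % scale 0 is the no-effect control and ±100 the full control effect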
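Normalized rate constant (relative to positive and negative DMSO controls) derived from a 2 min kinetic fluorescence read after stimulation; U2OS cells expressing the 3.1 isoform via virus at 1.77 x 10^8 /mL.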
TRPV1 ag – HTS Assay for Compounds that Act as Agonists of the Vanilloid Receptor 1 | TRPV1-expressing cells, Fluo-8 calcium influx, agonist mode | activation, % at 8.33 µM | 0.19% of 320,000 active | AID 540275, 2011; in the data active means activation above about 80%; inconclusive means between about 30% and that limit; further: 0% is about no effect
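Fluo-8 calcium influx in TRPV1-expressing cells, kinetic read (ex 480/em 520 nm). Compound added and read 3 min for agonist activity, followed by capsaicin at EC20 final and 2 min further read for enhancement.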
TRPV1 potentiator – HTS Assay for Compounds that Act as Potentiators of the Vanilloid Receptor 1; Transient receptor potential cation channel subfamily V member 1 (Homo sapiens), Q8NER1; TRPV1-expressing cells, Fluo-8 calcium influx, capsaicin EC20 potentiation; potentiation, % at 8.33 µM; 0.02% of 320,000 active; in the data active means potentiation above about 80%; inconclusive means between about 30% and that limit; further: 0% is about no effect
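Cells expressing TRPV1 were dye-loaded with Fluo-8 and read kinetically: 10 s baseline, 3 min after compound (agonist portion), then 2 min after EC20 capsaicin (allosteric enhancer portion). Calcium-bound dye fluorescence at 480/520 nm.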
Starred values were filed as active, the others as inactive; u = inconclusive; x = no result shown. Shown are actives, neighbours in structure and some others; about 1.2% of the full set was active somewhere.

SMILES	KCNH2 WT inh	KCNH2 3.1 inh	TRPV1 ag	TRPV1 potentiator
Cc1cc(C(=O)Nc2ccc(Br)cn2)sc1C	-14.6	-12.6	83.1*	-5.3
Cc1ccc(Cn2nnnc2CN2CCC(c3nc4ccc(Cl)cc4[nH]3)CC2)cc1	-2.3	-87.9*	-2.3	7.1
CC(C(=O)N(C)Cc1ccccc1)N1CCN(C/C=C/c2ccccc2)CC1 (stereo unspecified)	14.6	-95.8*	2.7	-4.7
CC(NC(=O)CCNS(=O)(=O)c1ccccc1)c1ccccc1 (stereo unspecified)	-156.2*	4.3	-4.0	2.7
CC1(C)CC(=O)C2=C(C1)N(c1ccc(F)cc1)C(=O)C2(O)C(F)(F)F (stereo unspecified)	7.3	-119.6*	-1.6	23.9
O=C(NC(=S)Nc1ccc(CN2CCCCC2)cc1)c1cc2ccccc2o1	25.7	-94.0*	13.2	-11.8
Cc1ccc(S(=O)(=O)Nc2ccc3c(c2)nc(CCN2CCCCC2)n3C)cc1	22.1	u	0.7	-1.1
NC(=S)N/N=C/c1ccc(-c2ccc([N+](=O)[O-])cc2)o1	-6.6	-2.4	-1.7	22.4
CCOc1ccc2ncc(C(=O)c3ccc(OC)cc3)c(N3CCN(CC)CC3)c2c1	u	-75.3*	9.8	5.6
CCOc1nc(Nc2ccc(F)cc2)nc(N2CCN(c3ccc(OC)cc3)CC2)n1	-3.5	u	4.6	-10.2
CCCN(c1ccc(OCC)cc1)c1ncnc2nc[nH]c12	-8.3	-90.3*	-2.8	4.2
Cc1ccc2[nH]c(=O)c(CN(Cc3ccc4c(c3)OCO4)Cc3nnnn3C3CCCC3)cc2c1	-1.5	-128.4*	16.5	-4.8
Cc1ccc(/C=N/Nc2nc(N3CCCCC3)nc(N3CCCCC3)n2)o1	-2.8	5.1	84.9*	2.5
Nc1cc(=O)nc(SCC(=O)Nc2ccccc2)n1-c1ccccc1	2.5	-19.5	1.4	0.0
Cc1ccc(S(=O)(=O)NCc2ccc(C(=O)NCCCN3CCC(Cc4ccccc4)CC3)cc2)cc1	5.6	-81.4*	9.4	-5.6
CCOc1ccc(Br)cc1S(=O)(=O)Nc1ccc(C(=O)OCC(=O)Nc2ccc(C#N)cc2)cc1	-40.9	-93.2*	-0.5	0.3
CCc1ccc2[nH]c(=O)c(CN(Cc3nnnn3C3CCCC3)C3CCCCC3)cc2c1	-9.7	-189.3*	u	-1.8
COc1ccc(Cl)cc1C=CC=Nc1ccccc1O	-10.5	x	x	x
CCN1CCc2nc3ccccc3c(C(=O)Nc3ccc(NC(C)=O)cc3)c2C1	-5.6	-7.4	1.8	0.0
NNC(=O)CNc1ccccc1Cl	0.1	-1.1	1.9	-5.8
CC(CNC(=O)c1cc(Cl)ccc1[N+](=O)[O-])NC(=O)c1cc(Cl)ccc1[N+](=O)[O-] (stereo unspecified)	-3.7	-8.0	-2.3	7.2
COc1ccc(C(=O)NC(=S)Nc2ccc(CN3CCCCC3)cc2)cc1Cl	2.3	-37.2	3.8	u
CCCOC(=O)C1=C(C)NC(=O)NC1c1cc2c(cc1Br)OCO2 (stereo unspecified)	10.8	-6.2	-6.0	-4.2
O=C(NC1CCN(CC(=O)N(c2ccccc2)c2ccccc2)CC1)c1ccc([N+](=O)[O-])cc1	-76.6*	-110.5*	-5.2	4.3
CCc1ccc(CNC(=O)Cc2ccc(NC(=O)C3=C(C)OCCS3)cc2)cc1	1.3	4.0	u	-2.5
SMILES	KCNH2 WT inh	KCNH2 3.1 inh	TRPV1 ag	TRPV1 potentiator
CCCCCCC(=O)Nc1ccc(Cl)cn1	-5.1	10.3	u	-15.2
CCOC(=O)CC(=O)CSc1nc2ccccc2c(=O)n1-c1ccc(C(=O)NCCOC)cc1	-4.2	16.5	-1.8	-0.2
CCN(CC)c1ccc(CNc2nc3ccccc3n2CCN2CCOCC2)cc1	22.6	-77.2*	10.5	-6.7
CCCCOC(=O)Nc1ccc(C(C)C)cc1	-32.4	-11.2	81.4*	-0.5
Cc1cc(S(=O)(=O)c2ccc(Cl)cc2)nc(S(=O)(=O)c2ccc(Cl)cc2)c1C#N	1.8	-73.5*	x	x
CC(C)c1ccc(NC(=O)CN2CCN(c3ccccn3)CC2)cc1	-1.4	0.9	4.4	-4.3
COc1ccc(/C=N/NC(=O)c2cccnc2)cc1CN1CCN(c2ccc(F)cc2)CC1	-17.8	-79.6*	2.0	0.2
O=C(NCCC1=CCCCC1)C1CCN(S(=O)(=O)c2cccc3cccnc23)CC1	-5.1	-10.2	-3.6	0.8
